Only some compounds are listed: those with a hit (about 21% of all), similar ones and a draw of the others.
HCV inhibitor = inhibitors of hepatitis C virus infection. Huh7.5.1 HCVcc-Cre infection, luciferase reporter, 44 h. 340,000 tested, 3.4% active. Potency, µM (top dose mostly 41.8 µM), for inactives: top-dose activity change, negative = inhibition, hits mostly inhibitors; also: potency is read from the fitted curve at half-maximal effect; % is scaled to controls: 0 for no effect and ±100 for the full control effect
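Infectious HCV cell culture screen: compound-treated cells (1,000/well, pre-plated 4 h) are infected with HCVcc-Cre at roughly 0.5 moi and grown 44 h. Infection is quantified by luciferase signal after 15 min substrate incubation at room temperature.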
Shiga inhibitor = inhibitors of Shiga toxin in Vero cells. Vero cells, Shiga toxin protein synthesis inhibition reporter. inhibition, % at 38.7 µM. 290,000 tested, 9.2% active. AID 2315; in the data active = inhibition mostly above about 28%, no sharp cut-off; inactive = mostly below about 43%; also: 0% is about no effect
HCMV antiviral = inhibitors of human cytomegalovirus; 410,000 tested, 4.5% active; HFF cells, HCMV-luciferase reporter, 72 h; stronger effect = lower value; activity change, negative = inhibition, % at 57.5 µM; in the data active = activity change below about -60%; inconclusive = no clear call, values can overlap the other calls; inactive = above about -39%; also: % is scaled to controls: 0 for no effect and ±100 for the full control effect
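Luciferase read-out from HCMV-luciferase-infected HFFs (MOI 1 PFU/cell) 72 h post infection at 37C; compounds added after 16 h cell attachment; activity normalized between buffer-only basal and Salinomycin (10uM) inhibitor controls.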
Pf growth 48h = P. falciparum growth inhibition at 48 hours (one generation); Potency, µM (highest dose often 28.7 µM), for inactives: at the top dose activity change, negative = inhibition, actives largely listed as inhibitors; 310,000 tested, 5.9% active; AID 504832; P. falciparum luciferase growth in erythrocytes, 48 h; also: potency is read from the fitted curve at half-maximal effect; % is scaled to controls: 0 for no effect and ±100 for the full control effect
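Growth was read as firefly luciferase luminescence after a 48 h, 37 C, 5% CO2 exposure of compounds to reporter-bearing P. falciparum cultures (0.1% parasitemia, 2% hematocrit final) in Albumax-supplemented RPMI 1640.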
Cycloheximide cs = counter-screen hit for Shiga toxin inhibitors, cycloheximide | cell reporter, cycloheximide protein synthesis inhibition counterscreen | 300,000 tested, 12% active | max response, %; in the data active = max response mostly above about 13%, no sharp cut-off; inactive = mostly below about 14%; also: read at 38.3 µM for the half of the compounds with a filed dose; 0% is about no effect
Pf growth 96h = P. falciparum growth inhibition at 96 hour, primary screen for plastid delayed-death inhibitors. P. falciparum luciferase reporter growth, 96 h. Potency, µM (top dose mostly 28.7 µM), for the others: at the top dose activity change, negative = inhibition, most hits filed as inhibitors. 320,000 tested, 6.9% active; also: potency is read from the fitted curve at half-maximal effect; % is scaled to controls: 0 for no effect and ±100 for the full control effect
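Parasite growth measured via integrated firefly luciferase reporter in P. falciparum. Infected erythrocytes at 2% hematocrit, 0.05% parasitemia final were treated 96 hours at 37 C under 5% CO2, and luminescence was read.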
* = called active by the depositor; ? = inconclusive; / = no result shown; [ ] = another dose, or the depositor's remark. Unless noted, calls follow the shape of the dose curve; as a rule, active = well fitted inhibition curve with a large enough effect; inconclusive = small, poorly fitted or top-dose-only effect, or another doubt; inactive = no such curve, though single readings can be large or run the other way.

SMILES | HCV inhibitor | Shiga inhibitor | HCMV antiviral | Pf growth 48h | Cycloheximide cs | Pf growth 96h
N#CC1=C(N)Oc2cc(O)ccc2C1c1cccnc1 (configuration not stated) | 9.8% | -0.2 | -22.6 | 5.7% | -3.0 | -9.2%
CCOC(=O)Cn1c(=NC(=O)C(C)(C)C)sc2cc([N+](=O)[O-])ccc21 | -18.0% | -3.4 | -24.3 | ? | 7.5 | ?
Cc1nn(C(C)(C)C)c(OC(=O)C(C)(C)C)c1Sc1ccccc1 | / | / | 3.5 | / | / | /
Cc1ccc(NC(=O)CN2C(=O)S/C(=C\c3ccccn3)C2=O)cc1C | 4.7% | -5.2 | 18.4 | -13.4% | 0.8 | 10.4µM*
CCc1ccc(OCc2cccc(C(=O)N/N=C\c3cnn(C)c3C)c2)cc1 | -5.9% | 53.0* | 56.8 | 22.0% | 14.6 | 6.9%
Oc1ccccc1N=Cc1c(O)ccc2oc3c(c12)CCCC3 | ? | 9.6 | ? | ? | 7.8 | ?
Cc1nc(-c2ccc(S(=O)(=O)Nc3ccc(S(N)(=O)=O)cc3)cc2)co1 | 9.6% | -7.1 | -12.0 | -3.6% | 9.2 | 10.4µM*
Cc1ccc(C)c(-n2sc3ccc(F)cc3c2=O)c1 | ? | / | -86.8* | 2.08µM* | / | 1.47µM*
CC(=O)Nc1ccc(S(=O)(=O)NCCC(=O)OCC(=O)NNC(=O)c2ccccc2)cc1 | 19.0% | / | -14.3 | 16.6% | / | 4.9%
COc1ccc(C/C(C)=N/NC(=S)Nc2ccccc2F)cc1 | -6.6% | 91.1* | 17.4 | 145.3% | 54.4* | -14.0%
COC(=O)/C(=N/Nc1ccccc1)N1CCCc2ccccc21 | ? | -2.8 | -1.4 | -10.9% | 6.2 | 10.4µM*
CC1CCC(NC(=O)C2(C)Cc3ccccc3C(=O)N2Cc2ccc(F)cc2)CC1 (configuration not stated) | / | / | -15.4 | / | / | /
CNc1ccc(/C=C(\C#N)C(=O)Nc2ccccn2)cc1[N+](=O)[O-] | 0.0% | -6.1 | -9.1 | 13.2% | -3.6 | 15.1%
O=C(O)c1cnn(-c2nc(-c3ccc(Br)cc3)cs2)c1C(F)(F)F | 18.3% | 52.7* | -1.7 | -1.1% | 45.1* | 59.8%
COc1nc(NCC(C)C)nc(Oc2ccc(=O)n(-c3ccccc3)n2)n1 | 1.4% | 42.4 | 76.0 | / | -2.4 | 16.8%
Cc1ccc(S(=O)(=O)N2CCN(C(=O)CSc3ccccn3)CC2)c(C)c1 | -27.7% | / | -16.8 | -3.1% | / | ?
Cn1c(=O)c2c(nc(CN3CCN(Cc4ccccc4)CC3)n2Cc2cccc(Cl)c2)n(C)c1=O | ? | -12.5 | 11.3 | 2.08µM* | -1.9 | 1.17µM*
COc1ccc(/C=N/NC(=O)c2cccc([N+](=O)[O-])c2)cc1OC(=O)c1ccc(C)cc1 | 11.6% | 13.2 | -26.2 | 1.0% | 6.6 | 32.0%
Fc1ccc(C2=CC(c3ccc(F)cc3)n3c(nc4ccccc43)N2)cc1 (configuration not stated) | / | / | 63.9 | / | / | /
CC(C)N(C(=O)[C@H]1C[C@H](CC(=O)NCCCN(C)C)C(=O)N2CCc3c([nH]c4cc(CCC(=O)N(C)C)ccc34)[C@]12C)C(C)C | 0.316µM* | / | -14.3 | / | / | /
NC(=O)c1ccsc1NC(=O)COC(=O)CNC(=O)c1ccc(Cl)cc1 | 8.8% | / | 3.2 | / | / | /
COC(CN(C)C(=O)c1ccc2c(c1)NC(=O)c1ccccc1S2)OC | 11.8% | -4.4 | 45.6 | 1.47µM* | -2.7 | 10.1%
COC(=O)c1sc2nc(C)nc(SCC(=O)Nc3sccc3C(N)=O)c2c1C | 11.2µM* | / | ? | ? | / | 24.6%
O=C(COc1ccc2ccc(=O)oc2c1)Nc1c(Cl)cccc1C(F)(F)F | -4.2% | -1.9 | -6.5 | 0.7% | -3.1 | 6.7%
COC(=O)c1ccc(NC(=O)CSc2nnc3c4ccccc4n(C(C)C)c3n2)cc1 | / | / | -0.3 | / | / | /
SMILES | HCV inhibitor | Shiga inhibitor | HCMV antiviral | Pf growth 48h | Cycloheximide cs | Pf growth 96h
C[C@@H]1Cc2ccccc2N1NC(=O)c1ccc(Cl)c(S(N)=O)c1 (some centres not stated) | / | / | / | -19.4%[12.8 µM] | / | -25.9%[12.8 µM]
COC(=O)[C@]1(C)CCC[C@@]2(C)C3CC[C@@]4(C)C[C@]3(CCC21)CC(=O)N4Cc1ccc(OC)cc1 (some centres not stated) | 12.6µM* | / | 6.3 | 1.65µM* | / | 1.47µM*
O=C1NC(=O)C(=Cc2ccc(Cl)c(Cl)c2)S1 | 1.9% | / | 60.9 | / | / | /
COc1ccc(C(=O)NCCn2cc(SCC(=O)NCC3CCCO3)c3ccccc32)cc1OC (configuration not stated) | ? | -10.5 | -22.9 | 8.28µM* | 1.7 | 6.57µM*
COc1ccc(NC(=O)CN2C(=O)COc3ccc(S(=O)(=O)N4CCCCC4)cc32)cc1Cl | / | / | 24.6 | / | / | /
COC(=O)c1c(SC)nc2ccccc2c1OCc1ccccc1C | / | / | -13.0 | / | / | /
Cc1ccc(C(=O)/C=C/N(C)C)o1 | 8.1% | 26.1 | 2.5 | 13.1% | 15.7 | -2.4%
C/C=C(\C)c1nnc(NC(=O)c2ccco2)s1 | -0.7% | 55.9* | 41.1 | 100.3% | 14.6* | 5.1%
CC(C)C[C@@H](CSc1ccc(Br)cc1)N1CCN(C)CCC1=O | ? | 56.7* | 95.3 | -61.4% | 39.7* | ?
COc1ccc(N2CCN(C(=O)c3cc4c(C)nc5ccccc5c4o3)CC2)cc1 | ? | -1.0 | -99.9* | 2.1% | -2.7 | 0.828µM*
COC(=O)Cc1c(C)c2ccc(OCC(=O)N3CCC(C)CC3)c(C)c2oc1=O | ? | 26.3 | -13.8 | ? | -1.3 | ?
CCN(CC)CCNC(=O)c1sc2nc(C)cc(C)c2c1-n1cccc1 | / | / | 7.0 | / | / | /
O=C(C1COc2ccccc2O1)N1CCc2ccccc21 (configuration not stated) | 6.9% | 67.4* | -25.5 | 53.6% | 67.7* | 33.5%
COc1ccc(-n2ncc(C(=O)N3CCN(Cc4ccccc4)CC3)c2C2CCN(C(=O)OC(C)(C)C)CC2)cc1 | / | / | 0.0 | / | / | /
COc1ccccc1NC(=O)Cn1c(=O)n(Cc2ccc3c(c2)OCO3)c(=O)c2oc3ccccc3c21 | / | / | 2.4 | / | / | /
COc1ccc(/C=C2\N=C(SC)NC2=O)cc1 | 1.9% | 120.3* | -6.3 | 12.7% | 24.9 | 18.7%
CC(=O)c1ccc(S(=O)(=O)Nc2cc3c(cc2C(C)=O)OCO3)cc1 | 5.1% | -5.4 | -10.2 | -16.8% | 1.7 | 108.1%
CCOc1cccc2cc(-c3csc(NC(=O)CCC(=O)NCCN4CCCCC4C)n3)c(=O)oc12 (configuration not stated) | ? | 76.5 | 36.1 | 401.3% | 39.8* | ?
CCN(c1ccccc1)S(=O)(=O)c1cc(C(=O)NCC(c2ccc(OC)cc2)N(C)C)ccc1C (configuration not stated) | 10µM* | / | -12.6 | / | / | /
CC(=O)Nc1ccc(NC(=O)CC23CC4CC(CC(C4)C2)C3)cc1 | 6.0% | 1.6 | 13.5 | -21.3% | 0.5 | ?
O=C(c1ccc2ccccc2c1)N1CCN(c2ccc([N+](=O)[O-])c(N3CCOCC3)c2)CC1 | ? | 41.3 | -11.8 | 7.38µM* | 26.2* | 8.28µM*
CC(=O)NC(Cc1c[nH]c2ccccc12)C(=O)N1CCN(S(=O)(=O)c2ccccc2)CC1 (configuration not stated) | 5.9% | / | -34.1 | -26.4% | / | -23.6%
C/C(=N\Nc1nc2ccccc2s1)c1cccs1 | -25.9% | 72.5* | -22.3 | 202.9% | 88.7* | 84.1%
CCCCC(=O)N/C(N)=N/c1nc2ccccc2o1 | ? | 35.8* | -17.8 | 210.1% | 42.9* | 331.6%
Cn1cc(CN2CCC(N3CCNC(=O)CC3)CC2)c(-c2ccccc2F)n1 | 11.1% | -7.5 | 7.1 | 14.6% | -0.6 | -6.6%
CC(=O)Nc1cc2c(s1)c1cnn(Cc3ccccc3F)c(=O)c1n2C | / | / | / | 7.3% | / | 2.4%

Bioassay records as filed in PubChem.
